The text below walks through data of PubChem BioAssay (EPA / NIEHS).

Several values for one entry are separate records, joined by “and”; a condition that tells them apart may be missing. Equal entries are not always repeated. Records with an inconclusive call do not appear. A structure can be active in one record and inactive in another. Activity calls are given as the source filed them. Rule for the calls, unless noted: active = hit-call score of the fitted dose curve at least 0.9, where 1 is the maximum; inconclusive = response in the unintended direction; inactive = score below 0.9.

Sequence of Estrogen receptor (Homo sapiens) (P03372 whole entry, looked up, the tested form may be a part): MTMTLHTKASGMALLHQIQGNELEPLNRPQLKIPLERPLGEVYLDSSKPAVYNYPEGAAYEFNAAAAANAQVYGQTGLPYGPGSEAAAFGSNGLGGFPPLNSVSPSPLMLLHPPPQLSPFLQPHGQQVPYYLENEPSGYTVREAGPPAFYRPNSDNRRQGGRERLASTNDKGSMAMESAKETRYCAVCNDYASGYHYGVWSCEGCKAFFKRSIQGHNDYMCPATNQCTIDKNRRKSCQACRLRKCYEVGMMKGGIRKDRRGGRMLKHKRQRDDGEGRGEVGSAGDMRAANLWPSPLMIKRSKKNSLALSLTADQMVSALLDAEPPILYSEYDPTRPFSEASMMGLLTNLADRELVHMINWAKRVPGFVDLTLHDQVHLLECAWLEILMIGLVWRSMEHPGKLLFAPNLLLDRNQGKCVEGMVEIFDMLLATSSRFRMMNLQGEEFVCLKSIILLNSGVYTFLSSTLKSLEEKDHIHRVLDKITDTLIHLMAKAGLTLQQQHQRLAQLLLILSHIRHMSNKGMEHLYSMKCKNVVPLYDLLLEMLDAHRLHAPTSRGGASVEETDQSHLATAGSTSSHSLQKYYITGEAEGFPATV

Tested on in one assay: not listed separately
Kind of assay: ATG_VDRE_CIS: Attagene CIS-FACTORIAL HepG2 Assay for human Vitamin D Receptor Element (VDRE) (AID 2282968; active = hit-call score of the fitted dose curve at least 0.9, where 1 is the maximum; inactive = score below 0.9). Particulars: HepG2 VDRE cis-reporter transcription, actives raise or lower the signal. In outline: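 HepG2 cells transiently transfected with cis-element reporter units, dosed 24 h; reporter mRNA measured by RT-PCR, 6-FAM labeling, HpaI digestion and capillary electrophoresis. Activity fitted bidirectionally against DMSO baseline.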
As to `COc1nc(NC(C)C)nc(NC(C)C)n1`, the result was inactive.

As to `Oc1ccccc1-c1ccccc1`, the AC50 was 38.4 µM (active) and the compound was classed as inactive.

Regarding `COc1nc(C)nc(NC(=O)NS(=O)(=O)c2ccccc2Cl)n1`, the result was inactive.

Consider `CCOC(=O)CC(SP(=S)(OC)OC)C(=O)OCC` (configuration not stated), for which the AC50 was 20.2 µM (active) and 29.4 µM (active).

Consider `CCCCC(CC)COC(=O)c1ccccc1C(=O)OCC(CC)CCCC` (configuration not stated), for which the compound was classed as inactive.

For the compound `COc1nc(C)nc(NC(=O)NS(=O)(=O)c2ccccc2CCC(F)(F)F)n1`, the call was inactive.

As to `COc1ccc(C(c2ccc(OC)cc2)C(Cl)(Cl)Cl)cc1`, the AC50 is 4.94 µM (active) and 16.3 µM (active) and 11.9 µM (active); the compound was classed as inactive.

For the compound `CNC(=S)S`, the call was inactive.

Take `COP(=S)(OC)Oc1nc(Cl)c(Cl)cc1Cl`: the AC50 was 27.8 µM (active).

Take `COC(=O)N(OC)c1ccccc1COc1ccn(-c2ccc(Cl)cc2)n1`: the AC50 is 1.35 µM (active).

For `N#Cc1nn(-c2c(Cl)cc(C(F)(F)F)cc2Cl)c(N)c1S(=O)C(F)(F)F` (configuration not stated), the AC50 is 15.4 µM (active) and the compound was classed as inactive.

With `C=CCC1=C(C)[C@@H](OC(=O)[C@@H]2[C@@H](C=C(C)C)C2(C)C)CC1=O`, the AC50 was 6.05 µM (active).

`CCCC1COC(Cn2cncn2)(c2ccc(Cl)cc2Cl)O1` (configuration not stated): the AC50 is 7.99 µM (active) and the outcome was inactive.

In the case of `CON(C)C(=O)Nc1ccc(Cl)c(Cl)c1`, the AC50 is 28.7 µM (active) and 35.7 µM (active) and 23.4 µM (active); the call was inactive.

As to `CCCCNC(=O)n1c(NC(=O)OC)nc2ccccc21`, the call was inactive.

As to `CCCCOC(=O)c1ccccc1C(=O)OCCCC`, the result was inactive.

Consider `COC(=O)c1ccccc1C(=O)OC`, for which the result was inactive.

Regarding `CCCCNC(=O)OCC#CI`, the AC50 was 37 µM (active) and the outcome was inactive.

For `CC(C)(C)c1ccc(CSc2cnn(C(C)(C)C)c(=O)c2Cl)cc1`, the AC50 was 0.574 µM (active).

`C=CCC1=C(C)C(OC(=O)C2C(C=C(C)C)C2(C)C)CC1=O` (configuration not stated): the call was inactive.

In the case of `COC(=O)C=C(C)OP(=O)(OC)OC`, the call was inactive.

For the compound `CC(C)C1(C)N=C(c2nc3ccccc3cc2C(=O)O)NC1=O` (configuration not stated), the compound was called inactive.

For `CCCN(CCC)c1c([N+](=O)[O-])cc(S(N)(=O)=O)cc1[N+](=O)[O-]`, the AC50 was 915 nM (active) and 1.14 µM (active); the outcome was inactive.

`CCc1nn(C)c(C(=O)NCc2ccc(C(C)(C)C)cc2)c1Cl`: the concentration at half-maximal activity (AC50) was 1.91 µM (active).

As to `OC(c1ccc(Cl)cc1)(c1cncnc1)c1ccccc1Cl` (configuration not stated), the AC50 is 50 µM (active) and the result was inactive.

The target in another assay is Nuclear receptor subfamily 1 group I member 3 (Homo sapiens) (UniProt Q14994). Kind of assay: ATG_CAR_TRANS: Attagene TRANS-FACTORIAL HepG2 Assay for human Constitutive Androstane Receptor (CAR) (AID 2282969).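 Note: activators raise reporter mRNA above DMSO so AC50 marks induction.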 The following applies: HepG2 Attagene TRANS-FACTORIAL CAR reporter. In outline: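 HepG2 cells transiently transfected with multiplexed GAL4-UAS reporter units expressing chimeric NR-Gal4 proteins; compound exposure 24 h. Reporter mRNA measured by RT-PCR, 6-FAM labelling, HpaI digestion and capillary electrophoresis; gain-of-signal fitted against DMSO baseline.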
Sequence of Nuclear receptor subfamily 1 group I member 3 (Homo sapiens) (Q14994 whole entry, looked up, the tested form may be a part): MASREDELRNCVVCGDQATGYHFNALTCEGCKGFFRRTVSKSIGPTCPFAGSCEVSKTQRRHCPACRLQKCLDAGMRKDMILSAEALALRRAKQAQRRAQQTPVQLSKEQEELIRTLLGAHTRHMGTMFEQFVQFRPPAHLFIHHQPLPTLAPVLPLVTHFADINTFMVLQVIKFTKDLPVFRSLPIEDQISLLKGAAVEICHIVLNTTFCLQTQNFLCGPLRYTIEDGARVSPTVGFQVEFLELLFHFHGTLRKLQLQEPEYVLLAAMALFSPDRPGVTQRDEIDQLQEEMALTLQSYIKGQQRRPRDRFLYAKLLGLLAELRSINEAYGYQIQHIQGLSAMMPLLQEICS
In the case of `Oc1ccccc1-c1ccccc1`, the result was inactive.

Regarding `COc1nc(C)nc(NC(=O)NS(=O)(=O)c2ccccc2Cl)n1`, the result was inactive.

On to `CCOC(=O)CC(SP(=S)(OC)OC)C(=O)OCC` (configuration not stated), for which the compound was classed as inactive.

For the compound `CCCCC(CC)COC(=O)c1ccccc1C(=O)OCC(CC)CCCC` (configuration not stated), the compound was called inactive.

As to `COc1nc(C)nc(NC(=O)NS(=O)(=O)c2ccccc2CCC(F)(F)F)n1`, the compound was called inactive.

Regarding `COc1ccc(C(c2ccc(OC)cc2)C(Cl)(Cl)Cl)cc1`, the result was inactive.

Take `CNC(=S)S`: the call was inactive.

As for `COP(=S)(OC)Oc1nc(Cl)c(Cl)cc1Cl`, the result was inactive.

Take `COC(=O)N(OC)c1ccccc1COc1ccn(-c2ccc(Cl)cc2)n1`: the outcome was inactive.

Consider `N#Cc1nn(-c2c(Cl)cc(C(F)(F)F)cc2Cl)c(N)c1S(=O)C(F)(F)F` (configuration not stated), for which the outcome was inactive.

With `C=CCC1=C(C)[C@@H](OC(=O)[C@@H]2[C@@H](C=C(C)C)C2(C)C)CC1=O`, the call was inactive.

On to `CCCC1COC(Cn2cncn2)(c2ccc(Cl)cc2Cl)O1` (configuration not stated), for which the call was inactive.

With `CO/C=C(/C(=O)OC)c1ccccc1Oc1cc(Oc2ccccc2C#N)ncn1`, the result was inactive.

For `CON(C)C(=O)Nc1ccc(Cl)c(Cl)c1`, the result was inactive.

Turning to `CCCCNC(=O)n1c(NC(=O)OC)nc2ccccc21`, the outcome was inactive.

As to `CCCCOC(=O)c1ccccc1C(=O)OCCCC`, the compound was called inactive.

Take `COC(=O)c1ccccc1C(=O)OC`: the compound was classed as inactive.

As for `CCCCNC(=O)OCC#CI`, the call was inactive.

For the compound `CC(C)(C)c1ccc(CSc2cnn(C(C)(C)C)c(=O)c2Cl)cc1`, the outcome was inactive.

On to `C=CCC1=C(C)C(OC(=O)C2C(C=C(C)C)C2(C)C)CC1=O` (configuration not stated), for which the result was inactive.

Take `COC(=O)C=C(C)OP(=O)(OC)OC`: the result was inactive.

For the compound `CC(C)C1(C)N=C(c2nc3ccccc3cc2C(=O)O)NC1=O` (configuration not stated), the outcome was inactive.

Take `CCCN(CCC)c1c([N+](=O)[O-])cc(S(N)(=O)=O)cc1[N+](=O)[O-]`: the outcome was inactive.

Turning to `CCc1nn(C)c(C(=O)NCc2ccc(C(C)(C)C)cc2)c1Cl`, the call was inactive.

With `OC(c1ccc(Cl)cc1)(c1cncnc1)c1ccccc1Cl` (configuration not stated), the call was inactive.

The next assay concerns the target Estrogen receptor (Homo sapiens) (UniProt P03372). Kind of assay: ATG_ERa_TRANS: Attagene TRANS-FACTORIAL HepG2 Assay for human Estrogen Receptor alpha (ERa) (AID 2282970). Particulars: HepG2 Attagene TRANS ERa GAL4 reporter, mRNA. In outline: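 Cells: HepG2, transiently transfected. Construct: GAL4-UAS reporter units regulated by exogenous NR-Gal4 chimeras. Time: 24 h. Detection: reporter mRNA by RT-PCR, capillary electrophoresis, fluorescence. Baseline: DMSO, upward fitting.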
For `COc1nc(NC(C)C)nc(NC(C)C)n1`, the call was inactive.

Take `Oc1ccccc1-c1ccccc1`: the AC50 was 31.1 µM (active) and 27.8 µM (active).

On to `COc1nc(C)nc(NC(=O)NS(=O)(=O)c2ccccc2Cl)n1`, for which the outcome was inactive.

Take `CCOC(=O)CC(SP(=S)(OC)OC)C(=O)OCC` (configuration not stated): the AC50 is 68 µM (active) and 32.4 µM (active).

Turning to `CCCCC(CC)COC(=O)c1ccccc1C(=O)OCC(CC)CCCC` (configuration not stated), the call was inactive.

As to `COc1nc(C)nc(NC(=O)NS(=O)(=O)c2ccccc2CCC(F)(F)F)n1`, the outcome was inactive.

As for `COc1ccc(C(c2ccc(OC)cc2)C(Cl)(Cl)Cl)cc1`, the AC50 is 1.53 µM (active) [middle of 4 runs] and the compound was classed as inactive.

Turning to `COP(=S)(OC)Oc1nc(Cl)c(Cl)cc1Cl`, the AC50 is 33.1 µM (active).

For `COC(=O)N(OC)c1ccccc1COc1ccn(-c2ccc(Cl)cc2)n1`, the result was inactive.

Turning to `N#Cc1nn(-c2c(Cl)cc(C(F)(F)F)cc2Cl)c(N)c1S(=O)C(F)(F)F` (configuration not stated), the AC50 was 11.8 µM (active) and the result was inactive.

As for `C=CCC1=C(C)[C@@H](OC(=O)[C@@H]2[C@@H](C=C(C)C)C2(C)C)CC1=O`, the compound was classed as inactive.

In the case of `CO/C=C(/C(=O)OC)c1ccccc1Oc1cc(Oc2ccccc2C#N)ncn1`, the call was inactive.

With `CON(C)C(=O)Nc1ccc(Cl)c(Cl)c1`, the outcome was inactive.

Take `CCCCNC(=O)n1c(NC(=O)OC)nc2ccccc21`: the result was inactive.

Turning to `CCCCOC(=O)c1ccccc1C(=O)OCCCC`, the compound was classed as inactive.

With `COC(=O)c1ccccc1C(=O)OC`, the compound was classed as inactive.

For `CCCCNC(=O)OCC#CI`, the AC50 is 25.4 µM (active) and the call was inactive.

With `CC(C)(C)c1ccc(CSc2cnn(C(C)(C)C)c(=O)c2Cl)cc1`, the AC50 is 26.5 µM (active).

As to `C=CCC1=C(C)C(OC(=O)C2C(C=C(C)C)C2(C)C)CC1=O` (configuration not stated), the AC50 was 26.8 µM (active) and the call was inactive.

On to `COC(=O)C=C(C)OP(=O)(OC)OC`, for which the compound was classed as inactive.

`CC(C)C1(C)N=C(c2nc3ccccc3cc2C(=O)O)NC1=O` (configuration not stated): the compound was called inactive.

In the case of `CCCN(CCC)c1c([N+](=O)[O-])cc(S(N)(=O)=O)cc1[N+](=O)[O-]`, the compound was classed as inactive.

As to `CCc1nn(C)c(C(=O)NCc2ccc(C(C)(C)C)cc2)c1Cl`, the compound was classed as inactive.

Take `OC(c1ccc(Cl)cc1)(c1cncnc1)c1ccccc1Cl` (configuration not stated): the half-maximal activity concentration (AC50) is 3.2 µM (active) and the result was inactive.
